Test results as given in PubChem BioAssay AID1851 (National Center for Advancing Translational Sciences (NCATS), 2009).
Several values for one entry are separate records, joined by “and”; a condition that tells them apart may be missing. Equal entries are not always repeated. Out of some 16,000 compounds screened, about 5,700 (36%) were called active. Not shown: some 24% with an inconclusive outcome. Calls come from the whole dose curve; as a rule, active = well fitted curve in the direction sought with a large enough effect; inconclusive = small, poorly fitted or top-dose-only effect, or effect the other way; inactive = no such curve, though single readings can be large or run the other way. This is one part of the list.
% is set by controls: 0 for no effect and ±100 for the full control effect.

Each compound was assayed against Cytochrome P450 1A2 (Homo sapiens) (UniProt P05177) (assay: Cytochrome panel assay with activity outcomes). Conditions: recombinant CYP, pro-luciferin dealkylation, luminescence, p450-cyp1a2; series mostly up to 57.1 µM.
Sequence of Cytochrome P450 1A2 (Homo sapiens) (P05177 whole entry, looked up): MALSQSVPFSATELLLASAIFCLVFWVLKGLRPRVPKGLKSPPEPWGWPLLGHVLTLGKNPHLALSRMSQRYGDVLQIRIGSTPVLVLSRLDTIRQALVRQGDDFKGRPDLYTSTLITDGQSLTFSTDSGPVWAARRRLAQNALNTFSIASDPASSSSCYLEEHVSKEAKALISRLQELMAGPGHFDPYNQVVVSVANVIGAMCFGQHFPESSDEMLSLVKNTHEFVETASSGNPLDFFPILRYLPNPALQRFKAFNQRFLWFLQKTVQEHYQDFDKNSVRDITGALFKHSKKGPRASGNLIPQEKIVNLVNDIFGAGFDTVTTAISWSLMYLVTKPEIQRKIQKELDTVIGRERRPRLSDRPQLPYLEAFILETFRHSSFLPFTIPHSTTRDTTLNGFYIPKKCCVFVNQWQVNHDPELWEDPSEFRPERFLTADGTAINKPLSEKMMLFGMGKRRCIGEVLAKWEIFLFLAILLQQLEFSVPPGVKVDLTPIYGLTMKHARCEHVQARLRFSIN
With Cc1nnsc1SC(C)C(=O)O (configuration not stated) the AC50 was “inactive”.
With O=C(O)C1=CCNCC1 the AC50 was “inactive”.
In the case of Cc1nn(Cc2ccc(Cl)cc2)c(C)c1NC(=O)Cn1nc([N+](=O)[O-])c(Cl)c1C, the AC50 is reported as “inactive”.
With CS(=O)(=O)N1N=C(c2ccc(Br)cc2)CC1c1ccc2c(c1)OCO2 (configuration not stated) the AC50 was 3.55 µM (active).
CN(Cc1ccco1)c1nc(-c2ccoc2)nc2ccccc12 was tested, and the AC50 was 0.398 µM (active).
Cc1nonc1NC(=O)OCCN1CCOC1=O was tested, and the AC50 was “inactive”.
In the case of CC(=O)N1CCN(c2nc(C)nc3sc4c(c23)CCC(C)C4)CC1 (configuration not stated), the AC50 is reported as 15.8 µM (active).
CCNC(=O)CSc1nnc(C2CC2)n1-c1ccccc1 was tested, and the AC50 was “inactive”.
C/C(CCN1CCCCc2nc(C)c(C)cc21)=N\OC[C@@H](O)COCc1ccco1 was tested, and the activity, negative = inhibition was -9.9% [at 11.4 µM] (inactive).
With COc1ccc(-c2ccc3c(n2)CCCN3C[C@H](O)CN2CCCc3nc(-c4ccc(Br)cc4)ccc32)cc1 the activity, negative = inhibition was -3.07% [at 11.4 µM] (inactive) and -10.4% [at 11.4 µM] (inactive).
In the case of OC[C@@H](O)CNc1ncnc2ccccc12, the activity, negative = inhibition is reported as -18.7% [at 11.4 µM] (inactive).
In the case of COc1ccc(CNc2ccnc(-c3ccccc3OC)n2)c(OC)c1, the AC50 is reported as 5.01 µM (active).
In the case of N#C/C(=C/N1CCOCC1)c1ccccc1, the AC50 is reported as 0.891 µM (active).
In the case of Clc1ccccc1-c1ccc2ncnc(N3CCNCC3)c2c1, the AC50 is reported as 2 µM (active).
In the case of Cc1cc(C)nc(NC(=O)/C=C/c2ccc(Cl)cc2Cl)c1, the AC50 is reported as 3.16 µM (active).
With CO[C@H]1COC(=O)C/C=C\[C@H](C)[C@@H](NS(=O)(=O)c2ccc(C)cc2)COC(=O)C/C=C\[C@@H]1C the activity, negative = inhibition was -4.23% [at 11.4 µM] (inactive) and -3.02% [at 11.4 µM] (inactive).
O=C(Nc1cccc(F)c1)N1CCCC2(CCNCC2)C1 was tested, and the AC50 was “inactive”.
O=S(=O)(c1cccc(-c2nnc(-c3ccc(Br)cc3)o2)c1)N1CCCCCC1 was tested, and the AC50 was 14.1 µM (active).
With COc1ccc(O[C@H]2C=C[C@@H](c3ccccc3)O[C@H]2CO/N=C\C[C@@H]2C=C[C@H](OC(C)=O)[C@H](COC(C)=O)O2)cc1 the activity, negative = inhibition was 1.58% [at 11.4 µM] (inactive).
With O=[N+]([O-])c1cc(/C=N/O)ccc1SCc1ccccc1 the AC50 was 0.891 µM (active).
In the case of CCCCN(C(=O)NC(=O)Nc1ccccc1OCC)S(C)(=O)=O, the AC50 is reported as 20 µM (active).
CC(CC(=O)O)(CC(=O)O)c1ccccc1 was tested, and the activity, negative = inhibition was -0.666% [at 11.4 µM] (inactive).
COc1cccc(CNc2ccc3nc(-c4ccc(N)cc4)c(OC)n3n2)c1 was tested, and the AC50 was 39.8 µM (active).
With CCC1=C(C)CN(C(=O)NCCc2ccc(S(=O)(=O)NC(=O)NC3CCC(C)CC3)cc2)C1=O (configuration not stated) the activity, negative = inhibition was -7.51% [at 25.6 µM] (inactive).
For CCc1cccc2c3c([nH]c12)[C@@](CC)(CC(=O)O)OCC3, the activity, negative = inhibition was -10.3% [at 25.6 µM] (inactive).
O=C(OC(C(=O)NC1CCCC1)c1ccncc1)C1=Cc2ccccc2OC1 (configuration not stated) was tested, and the AC50 was 11.2 µM (active).
Cc1ccccc1/C=C\C1=NCCN1 was tested, and the AC50 was 6.31 µM (active).
For Cc1cc(C)c2nc(-c3ccccn3)cc(C(=O)Nc3ccc(S(=O)(=O)Nc4cc(C)on4)cc3)c2c1, the AC50 was “inactive”.
With CC(SCc1cn2cc(Cl)ccc2n1)C(=O)O (configuration not stated) the AC50 was “inactive”.
CC1=N/C(=C\c2ccc([N+](=O)[O-])cc2)C(=O)N1c1ccc(Cl)cc1 was tested, and the AC50 was “inactive”.
For Nc1nc2c(ncn2COCCO)c(=O)[nH]1, the AC50 was “inactive”.
With CN(C)c1ncc2ncc(=O)n(Cc3cccs3)c2n1 the AC50 was 1.58 µM (active).
In the case of Cc1ccnc(N)c1, the AC50 is reported as “inactive”.
For N[C@@H](C(=O)O)c1ccc(C(=O)O)c(O)c1, the AC50 was “inactive”.
For C[C@@H](C(=O)O)c1ccc(C(=O)c2cccs2)cc1, the AC50 was “inactive”.
With Cc1cc2ccccc2n1CCNC(=O)C1CCCC1 the AC50 was 1 µM (active).
In the case of CCCOc1cc(N)ccc1C(=O)OCCN(CC)CC, the AC50 is reported as 12.6 µM (active).
With CC(C)=NOCc1ccc(-c2cn([C@@H]3COC[C@@H]3O)nn2)cc1 the activity, negative = inhibition was -5.29% [at 11.4 µM] (inactive).
For C(=N\N(c1ccccc1)c1ccccc1)/c1ccc2c(c1)OCO2, the AC50 was 2 µM (active).
CN(C)c1ncc2nc(-c3ccc(F)cc3)c(=O)n(C3CC3)c2n1 was tested, and the AC50 was 1.58 µM (active).
With CN1CCN(c2cc(-c3ccc(N(C)C)cc3)ncn2)CC1 the AC50 was 2.51 µM (active).
In the case of COc1ccc(-c2ccc3c(n2)CCCN3C[C@H](O)CN2CCCc3nc(C)c(C)cc32)cc1, the activity, negative = inhibition is reported as -2.83% [at 11.4 µM] (inactive).
CCCNC(=O)OC[C@@H]1O[C@H](c2ccccc2)C=C[C@@H]1Oc1ccc(OC)cc1 was tested, and the activity, negative = inhibition was -7.29% [at 11.4 µM] (inactive).
For Nc1nc(-c2ccccc2)cc(-c2ccccc2O)n1, the AC50 was 0.631 µM (active).
With CCC/C=C(\CCC)C(NC(=O)OCC(C)C)c1ccc(C(=O)OC)cc1 (configuration not stated) the AC50 was 15.8 µM (active).
With Cc1ccc(NC(=O)CN(C)C(=O)CSc2n[nH]c(N)n2)cc1 the AC50 was “inactive”.
With CC(=O)N[C@@H]1CONC1=O the activity, negative = inhibition was -16.9% [at 11.4 µM] (inactive).
With CC(C)(C)COS(=O)OCC(C)(C)C the activity, negative = inhibition was -15.5% [at 11.4 µM] (inactive).
In the case of COc1ccc(COC2OC[C@]3(C)[C@H]4C5=C(CN3C(=O)OC(C)(C)C)[C@H](C)C(CO)C(CO)C5CC[C@@H]24)cc1 (some centres not stated), the AC50 is reported as “inactive”.
In the case of CCC(C)[C@H](NC(=O)NC1CCN(Cc2ccccc2)CC1)C(=O)OC (some centres not stated), the AC50 is reported as “inactive”.
CN(CCc1ccccn1)Cc1ccc(Cl)cc1Cl was tested, and the AC50 was 7.08 µM (active).
For CCCCC/C=C\C[C@H](O)/C=C\c1cccc(C[C@H](O)CCCCO)n1, the AC50 was “inactive”.
CN1CCN(c2ncc3nc(-c4ccc(Cl)cc4)c(=O)n(Cc4cccs4)c3n2)CC1 was tested, and the AC50 was 10 µM (active).
In the case of Nc1ccc(S(=O)(=O)NC(=O)c2ccccc2)cc1, the activity, negative = inhibition is reported as -3.88% [at 25.6 µM] (inactive).
COc1ccc(Cc2nnc(NC(=O)Cn3cnc4c3c(=O)n(C)c(=O)n4C)s2)cc1OC was tested, and the AC50 was “inactive”.
With Cc1oc(=O)c(NC(=O)c2ccccc2)cc1C(=O)c1ccccc1 the AC50 was 12.6 µM (active).
For NC(=O)c1ccc(NC(=O)C2CCCO2)cc1 (configuration not stated), the AC50 was “inactive”.
